According to the supplement of paper PMC11732987, “Enantioselective OTUD7B fragment discovery through chemoproteomics screening and high-throughput optimisation” (Communications Chemistry, 2025):

What was measured:
Assay in all cases: log2 ratio of Biotin-Ahx-Ub-VS probe labelling (fragment/DMSO); higher = less target engagement (more negative = stronger competition), active = hit call of the paper (q ≤ 0.05, log2 ratio ≤ -1)
Settings in all cases: compound concentration: 200 uM; treatment time: 3 h
USP42 = biological target: T1, USP42 (UniProt Q9H9J4)
T1 sequence (whole entry): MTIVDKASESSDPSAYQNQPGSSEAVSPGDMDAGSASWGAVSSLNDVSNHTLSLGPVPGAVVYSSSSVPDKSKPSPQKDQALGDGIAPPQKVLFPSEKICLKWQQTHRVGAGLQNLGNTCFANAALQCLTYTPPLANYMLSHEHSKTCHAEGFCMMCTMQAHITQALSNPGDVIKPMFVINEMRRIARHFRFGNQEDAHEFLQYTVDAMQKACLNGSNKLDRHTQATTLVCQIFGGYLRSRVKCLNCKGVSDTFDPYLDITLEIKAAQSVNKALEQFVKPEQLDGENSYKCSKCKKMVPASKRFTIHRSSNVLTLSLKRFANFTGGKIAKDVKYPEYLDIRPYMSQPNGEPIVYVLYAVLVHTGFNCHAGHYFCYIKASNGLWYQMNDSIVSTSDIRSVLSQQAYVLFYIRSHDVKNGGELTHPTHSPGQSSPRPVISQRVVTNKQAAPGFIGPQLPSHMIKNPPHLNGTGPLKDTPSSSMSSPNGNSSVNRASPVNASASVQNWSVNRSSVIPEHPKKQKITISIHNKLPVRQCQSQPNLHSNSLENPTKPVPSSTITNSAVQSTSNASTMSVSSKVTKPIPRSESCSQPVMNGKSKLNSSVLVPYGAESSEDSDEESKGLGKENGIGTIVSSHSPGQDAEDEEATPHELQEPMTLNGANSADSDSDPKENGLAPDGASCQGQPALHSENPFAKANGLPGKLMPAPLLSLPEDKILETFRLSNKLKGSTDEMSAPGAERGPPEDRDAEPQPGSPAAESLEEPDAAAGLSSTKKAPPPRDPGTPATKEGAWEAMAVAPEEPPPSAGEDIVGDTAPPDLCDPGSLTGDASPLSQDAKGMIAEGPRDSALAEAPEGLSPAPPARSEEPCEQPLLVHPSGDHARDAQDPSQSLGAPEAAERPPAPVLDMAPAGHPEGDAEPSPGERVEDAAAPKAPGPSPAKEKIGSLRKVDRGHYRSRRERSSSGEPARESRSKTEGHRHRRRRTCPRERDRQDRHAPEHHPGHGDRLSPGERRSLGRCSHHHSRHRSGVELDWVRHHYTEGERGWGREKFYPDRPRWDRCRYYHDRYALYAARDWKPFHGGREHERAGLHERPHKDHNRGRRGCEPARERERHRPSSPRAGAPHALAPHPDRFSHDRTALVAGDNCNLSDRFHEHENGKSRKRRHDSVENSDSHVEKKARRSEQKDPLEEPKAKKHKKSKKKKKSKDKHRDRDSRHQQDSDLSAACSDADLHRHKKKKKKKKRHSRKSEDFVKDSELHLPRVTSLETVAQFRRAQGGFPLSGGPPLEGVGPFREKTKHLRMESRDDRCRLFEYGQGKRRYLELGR
Procedure, shortened: (§1)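 Labelled DUBs were enriched with NeutrAvidin, digested with LysC and trypsin, and run by diaPASEF LC-MS/MS. The labelling used Biotin-Ahx-Ub-VS at 0.5 µM final for 1 h on HEK293T lysate (495 µg per sample) previously treated in triplicate with fragment at 200 µM or vehicle for 3 h. Values are average log2 fragment/vehicle ratios by unpaired t-test on global-median-normalised Spectronaut quantities of proteins with ≥2 unique peptides.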

USP46 = USP46 (UniProt P62068)
Procedure, shortened: as §1

USP47 = biological target: T2, USP47 (UniProt Q96K76)
T2 sequence (whole entry): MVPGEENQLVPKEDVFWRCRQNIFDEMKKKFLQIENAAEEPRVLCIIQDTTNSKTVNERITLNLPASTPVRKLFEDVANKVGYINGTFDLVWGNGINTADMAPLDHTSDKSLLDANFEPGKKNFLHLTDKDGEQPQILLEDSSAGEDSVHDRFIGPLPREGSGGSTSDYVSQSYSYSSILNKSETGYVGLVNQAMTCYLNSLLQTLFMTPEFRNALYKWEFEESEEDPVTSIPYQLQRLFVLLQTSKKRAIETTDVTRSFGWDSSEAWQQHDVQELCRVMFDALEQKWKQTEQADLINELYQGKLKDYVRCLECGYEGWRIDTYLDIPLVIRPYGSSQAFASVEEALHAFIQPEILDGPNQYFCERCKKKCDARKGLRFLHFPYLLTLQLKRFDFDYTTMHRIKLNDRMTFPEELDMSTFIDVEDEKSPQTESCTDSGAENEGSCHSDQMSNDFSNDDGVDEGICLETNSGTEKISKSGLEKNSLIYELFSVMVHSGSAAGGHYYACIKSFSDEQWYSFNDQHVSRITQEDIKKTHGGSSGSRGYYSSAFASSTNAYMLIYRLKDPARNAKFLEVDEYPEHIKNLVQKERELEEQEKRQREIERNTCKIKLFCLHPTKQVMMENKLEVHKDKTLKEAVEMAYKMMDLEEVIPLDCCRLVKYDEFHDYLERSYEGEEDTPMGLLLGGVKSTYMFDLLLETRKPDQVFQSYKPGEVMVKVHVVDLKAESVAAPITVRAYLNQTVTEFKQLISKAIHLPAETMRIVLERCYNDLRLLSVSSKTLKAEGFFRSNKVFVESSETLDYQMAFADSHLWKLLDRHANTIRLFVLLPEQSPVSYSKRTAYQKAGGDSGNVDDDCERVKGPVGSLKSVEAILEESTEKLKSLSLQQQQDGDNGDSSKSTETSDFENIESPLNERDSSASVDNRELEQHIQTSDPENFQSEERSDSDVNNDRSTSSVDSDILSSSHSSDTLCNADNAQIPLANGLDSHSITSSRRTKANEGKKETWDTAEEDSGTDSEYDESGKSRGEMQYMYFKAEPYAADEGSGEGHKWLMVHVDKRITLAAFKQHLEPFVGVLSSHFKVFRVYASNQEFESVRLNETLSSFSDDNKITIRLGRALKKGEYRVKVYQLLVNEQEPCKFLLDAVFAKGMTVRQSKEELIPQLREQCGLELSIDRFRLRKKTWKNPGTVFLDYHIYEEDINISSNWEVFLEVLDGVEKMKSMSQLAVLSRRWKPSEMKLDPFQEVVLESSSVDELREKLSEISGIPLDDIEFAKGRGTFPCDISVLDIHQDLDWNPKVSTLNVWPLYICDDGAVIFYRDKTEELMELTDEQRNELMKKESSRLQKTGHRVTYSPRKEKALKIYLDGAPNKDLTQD
Procedure, shortened: as §1

USP48 = biological target: T3, USP48 (UniProt Q86UV5)
T3 sequence (whole entry): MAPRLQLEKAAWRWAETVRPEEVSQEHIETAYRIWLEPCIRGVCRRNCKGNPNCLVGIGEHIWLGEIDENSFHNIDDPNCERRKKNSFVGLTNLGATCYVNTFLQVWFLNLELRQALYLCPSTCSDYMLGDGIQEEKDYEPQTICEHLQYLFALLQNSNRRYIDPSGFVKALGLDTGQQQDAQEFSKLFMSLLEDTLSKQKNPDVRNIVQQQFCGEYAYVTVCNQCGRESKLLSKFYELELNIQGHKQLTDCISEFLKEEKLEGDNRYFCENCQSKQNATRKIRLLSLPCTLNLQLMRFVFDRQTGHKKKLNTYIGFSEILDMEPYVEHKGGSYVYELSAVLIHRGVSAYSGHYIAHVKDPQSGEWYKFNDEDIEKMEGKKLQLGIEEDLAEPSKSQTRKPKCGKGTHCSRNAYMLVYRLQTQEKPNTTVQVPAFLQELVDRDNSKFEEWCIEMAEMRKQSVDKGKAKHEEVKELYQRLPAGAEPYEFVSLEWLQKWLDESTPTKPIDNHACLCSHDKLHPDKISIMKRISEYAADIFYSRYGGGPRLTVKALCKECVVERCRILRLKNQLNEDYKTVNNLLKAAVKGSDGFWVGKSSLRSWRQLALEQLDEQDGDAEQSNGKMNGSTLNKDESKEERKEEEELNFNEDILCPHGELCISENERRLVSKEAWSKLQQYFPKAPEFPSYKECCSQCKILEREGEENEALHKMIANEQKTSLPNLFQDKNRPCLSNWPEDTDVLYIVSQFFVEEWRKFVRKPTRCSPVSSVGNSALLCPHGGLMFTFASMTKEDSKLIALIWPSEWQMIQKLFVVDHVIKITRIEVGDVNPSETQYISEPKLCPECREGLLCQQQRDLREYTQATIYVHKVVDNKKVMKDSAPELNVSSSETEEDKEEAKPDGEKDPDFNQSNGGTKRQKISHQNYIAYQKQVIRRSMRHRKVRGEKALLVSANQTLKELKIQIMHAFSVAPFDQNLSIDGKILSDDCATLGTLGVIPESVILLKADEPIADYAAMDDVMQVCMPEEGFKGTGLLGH
Procedure, shortened: as §1

USP5 = biological target: T4, USP5 (UniProt P45974)
T4 sequence (whole entry): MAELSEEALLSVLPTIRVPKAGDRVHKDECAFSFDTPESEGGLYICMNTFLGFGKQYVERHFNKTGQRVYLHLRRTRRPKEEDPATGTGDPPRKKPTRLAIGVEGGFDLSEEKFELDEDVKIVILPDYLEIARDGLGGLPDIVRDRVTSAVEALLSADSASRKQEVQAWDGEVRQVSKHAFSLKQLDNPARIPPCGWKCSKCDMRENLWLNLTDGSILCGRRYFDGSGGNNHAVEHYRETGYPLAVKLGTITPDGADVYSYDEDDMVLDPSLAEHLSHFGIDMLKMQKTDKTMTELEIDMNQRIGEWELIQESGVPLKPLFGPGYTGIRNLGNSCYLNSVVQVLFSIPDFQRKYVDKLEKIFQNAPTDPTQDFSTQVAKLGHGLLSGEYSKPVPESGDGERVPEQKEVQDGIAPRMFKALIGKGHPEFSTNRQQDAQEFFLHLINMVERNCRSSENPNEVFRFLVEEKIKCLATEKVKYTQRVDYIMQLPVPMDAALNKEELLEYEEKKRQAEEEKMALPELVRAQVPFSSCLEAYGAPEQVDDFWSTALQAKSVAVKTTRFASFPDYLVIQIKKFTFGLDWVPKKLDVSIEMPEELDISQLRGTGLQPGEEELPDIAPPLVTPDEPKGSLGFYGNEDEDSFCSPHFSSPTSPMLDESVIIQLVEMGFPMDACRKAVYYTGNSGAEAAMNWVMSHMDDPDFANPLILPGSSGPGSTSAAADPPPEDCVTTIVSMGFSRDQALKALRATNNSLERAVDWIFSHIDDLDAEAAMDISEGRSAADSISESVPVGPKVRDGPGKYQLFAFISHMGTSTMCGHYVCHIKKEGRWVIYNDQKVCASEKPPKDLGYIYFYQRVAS
Procedure, shortened: as §1

USP54 = USP54 (UniProt Q70EL1)
Procedure, shortened: as §1

USP7 = USP7 (UniProt Q93009)
Procedure, shortened: as §1

USP8 = biological target: T5, USP8 (UniProt P40818)
T5 sequence (whole entry): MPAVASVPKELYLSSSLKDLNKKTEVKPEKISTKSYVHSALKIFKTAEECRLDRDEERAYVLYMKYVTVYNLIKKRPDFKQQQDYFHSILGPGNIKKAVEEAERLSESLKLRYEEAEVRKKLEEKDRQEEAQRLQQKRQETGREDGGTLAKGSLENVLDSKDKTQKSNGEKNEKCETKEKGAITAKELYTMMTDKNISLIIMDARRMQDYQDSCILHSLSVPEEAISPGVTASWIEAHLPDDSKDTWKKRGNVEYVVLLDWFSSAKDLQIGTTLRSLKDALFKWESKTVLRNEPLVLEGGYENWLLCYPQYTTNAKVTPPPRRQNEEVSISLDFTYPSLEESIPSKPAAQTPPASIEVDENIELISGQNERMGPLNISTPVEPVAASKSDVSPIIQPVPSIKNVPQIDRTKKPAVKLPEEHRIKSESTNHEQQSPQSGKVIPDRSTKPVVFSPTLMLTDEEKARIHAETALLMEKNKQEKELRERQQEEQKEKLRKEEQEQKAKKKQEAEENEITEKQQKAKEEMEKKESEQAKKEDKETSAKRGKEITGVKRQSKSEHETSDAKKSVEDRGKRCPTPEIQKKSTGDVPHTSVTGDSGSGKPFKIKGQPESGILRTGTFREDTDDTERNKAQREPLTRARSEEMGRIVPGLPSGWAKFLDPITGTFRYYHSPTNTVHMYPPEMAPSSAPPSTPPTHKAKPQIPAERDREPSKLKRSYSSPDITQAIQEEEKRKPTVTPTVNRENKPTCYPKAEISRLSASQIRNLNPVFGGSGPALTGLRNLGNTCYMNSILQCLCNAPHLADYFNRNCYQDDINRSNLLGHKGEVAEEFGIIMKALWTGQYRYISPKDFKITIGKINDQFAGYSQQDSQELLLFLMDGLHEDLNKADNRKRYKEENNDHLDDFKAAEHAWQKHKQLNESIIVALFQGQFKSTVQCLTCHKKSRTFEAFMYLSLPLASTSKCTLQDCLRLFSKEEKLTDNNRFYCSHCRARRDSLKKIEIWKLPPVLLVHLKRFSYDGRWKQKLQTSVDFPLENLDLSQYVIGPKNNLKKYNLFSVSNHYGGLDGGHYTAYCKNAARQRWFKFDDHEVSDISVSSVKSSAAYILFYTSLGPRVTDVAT
Procedure, shortened: as §1

USP9X = USP9X (UniProt Q93008)
Procedure, shortened: as §1

UniProt O00487 = biological target: UniProt O00487
Procedure, shortened: as §1

Measured: log2 ratio of Biotin-Ahx-Ub-VS probe labelling

Sequence of USP9X (Q93008 whole entry): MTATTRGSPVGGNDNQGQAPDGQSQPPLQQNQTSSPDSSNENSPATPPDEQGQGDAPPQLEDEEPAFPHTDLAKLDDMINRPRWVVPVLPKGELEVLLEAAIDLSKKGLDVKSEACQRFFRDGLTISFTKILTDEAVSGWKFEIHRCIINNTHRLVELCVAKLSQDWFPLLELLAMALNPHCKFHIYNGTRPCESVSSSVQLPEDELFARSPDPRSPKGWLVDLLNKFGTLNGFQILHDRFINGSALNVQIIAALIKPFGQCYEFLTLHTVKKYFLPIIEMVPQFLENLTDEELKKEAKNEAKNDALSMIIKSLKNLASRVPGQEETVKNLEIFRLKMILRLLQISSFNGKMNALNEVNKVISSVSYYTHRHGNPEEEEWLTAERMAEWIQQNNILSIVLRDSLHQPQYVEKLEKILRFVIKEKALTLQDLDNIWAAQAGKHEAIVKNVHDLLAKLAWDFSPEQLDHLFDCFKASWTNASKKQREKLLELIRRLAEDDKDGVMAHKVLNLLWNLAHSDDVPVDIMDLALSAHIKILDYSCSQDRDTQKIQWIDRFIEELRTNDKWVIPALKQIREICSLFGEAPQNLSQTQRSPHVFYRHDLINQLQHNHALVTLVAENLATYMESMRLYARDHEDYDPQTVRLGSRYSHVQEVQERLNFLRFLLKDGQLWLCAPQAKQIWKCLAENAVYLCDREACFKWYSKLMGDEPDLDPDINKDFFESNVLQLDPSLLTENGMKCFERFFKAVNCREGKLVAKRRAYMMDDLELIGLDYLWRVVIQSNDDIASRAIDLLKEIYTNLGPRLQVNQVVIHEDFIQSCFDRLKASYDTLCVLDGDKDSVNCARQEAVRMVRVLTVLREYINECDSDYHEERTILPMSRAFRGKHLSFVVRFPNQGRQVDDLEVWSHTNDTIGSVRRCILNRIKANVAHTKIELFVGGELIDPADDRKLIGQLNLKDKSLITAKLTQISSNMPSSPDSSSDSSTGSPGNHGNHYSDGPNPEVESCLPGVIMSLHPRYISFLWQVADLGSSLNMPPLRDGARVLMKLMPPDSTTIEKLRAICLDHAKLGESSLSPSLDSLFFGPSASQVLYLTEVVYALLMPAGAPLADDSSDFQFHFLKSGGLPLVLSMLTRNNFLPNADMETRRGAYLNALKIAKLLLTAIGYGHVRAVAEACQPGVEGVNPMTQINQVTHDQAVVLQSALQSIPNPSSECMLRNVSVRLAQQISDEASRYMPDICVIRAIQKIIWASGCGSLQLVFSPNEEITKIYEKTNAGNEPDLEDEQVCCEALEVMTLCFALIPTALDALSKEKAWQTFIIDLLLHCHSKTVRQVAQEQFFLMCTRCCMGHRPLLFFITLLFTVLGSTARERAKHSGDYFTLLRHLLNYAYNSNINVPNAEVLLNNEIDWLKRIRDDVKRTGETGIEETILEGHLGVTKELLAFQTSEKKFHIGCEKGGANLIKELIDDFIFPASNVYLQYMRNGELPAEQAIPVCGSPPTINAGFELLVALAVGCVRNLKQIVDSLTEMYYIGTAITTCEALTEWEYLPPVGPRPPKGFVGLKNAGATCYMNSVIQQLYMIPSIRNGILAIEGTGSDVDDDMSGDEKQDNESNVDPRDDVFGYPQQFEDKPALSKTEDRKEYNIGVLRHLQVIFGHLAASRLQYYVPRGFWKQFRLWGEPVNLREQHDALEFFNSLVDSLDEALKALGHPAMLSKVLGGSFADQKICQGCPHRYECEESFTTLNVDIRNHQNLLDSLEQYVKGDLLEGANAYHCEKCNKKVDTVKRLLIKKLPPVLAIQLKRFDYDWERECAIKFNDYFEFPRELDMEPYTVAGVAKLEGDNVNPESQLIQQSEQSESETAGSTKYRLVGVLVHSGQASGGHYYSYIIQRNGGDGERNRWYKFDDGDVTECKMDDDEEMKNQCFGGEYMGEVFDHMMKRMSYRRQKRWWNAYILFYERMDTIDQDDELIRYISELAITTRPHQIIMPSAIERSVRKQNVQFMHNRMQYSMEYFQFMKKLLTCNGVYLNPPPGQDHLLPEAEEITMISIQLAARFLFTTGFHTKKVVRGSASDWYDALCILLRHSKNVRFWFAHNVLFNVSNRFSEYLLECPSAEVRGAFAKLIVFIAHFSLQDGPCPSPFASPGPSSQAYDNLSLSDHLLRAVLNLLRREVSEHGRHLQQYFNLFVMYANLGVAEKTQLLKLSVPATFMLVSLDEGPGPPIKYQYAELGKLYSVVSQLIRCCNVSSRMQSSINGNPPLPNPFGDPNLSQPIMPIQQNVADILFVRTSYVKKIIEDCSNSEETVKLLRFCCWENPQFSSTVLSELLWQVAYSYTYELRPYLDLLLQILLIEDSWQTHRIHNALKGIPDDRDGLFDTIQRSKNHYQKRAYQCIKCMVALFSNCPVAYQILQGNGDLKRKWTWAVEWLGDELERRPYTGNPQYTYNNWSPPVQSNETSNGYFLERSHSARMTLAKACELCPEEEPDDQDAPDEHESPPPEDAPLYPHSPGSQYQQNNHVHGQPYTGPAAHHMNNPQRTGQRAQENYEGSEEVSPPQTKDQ
Sequence of USP46 (P62068 whole entry): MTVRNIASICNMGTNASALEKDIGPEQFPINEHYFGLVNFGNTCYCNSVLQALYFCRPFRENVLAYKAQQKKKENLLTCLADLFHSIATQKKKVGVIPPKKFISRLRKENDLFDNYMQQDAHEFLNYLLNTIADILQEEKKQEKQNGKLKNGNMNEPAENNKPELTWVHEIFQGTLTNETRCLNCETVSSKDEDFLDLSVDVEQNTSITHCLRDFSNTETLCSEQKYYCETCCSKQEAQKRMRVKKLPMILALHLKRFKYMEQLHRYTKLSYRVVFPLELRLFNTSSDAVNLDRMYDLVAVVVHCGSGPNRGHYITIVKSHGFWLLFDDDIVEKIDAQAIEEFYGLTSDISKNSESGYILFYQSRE
Sequence of USP7 (Q93009 whole entry, looked up): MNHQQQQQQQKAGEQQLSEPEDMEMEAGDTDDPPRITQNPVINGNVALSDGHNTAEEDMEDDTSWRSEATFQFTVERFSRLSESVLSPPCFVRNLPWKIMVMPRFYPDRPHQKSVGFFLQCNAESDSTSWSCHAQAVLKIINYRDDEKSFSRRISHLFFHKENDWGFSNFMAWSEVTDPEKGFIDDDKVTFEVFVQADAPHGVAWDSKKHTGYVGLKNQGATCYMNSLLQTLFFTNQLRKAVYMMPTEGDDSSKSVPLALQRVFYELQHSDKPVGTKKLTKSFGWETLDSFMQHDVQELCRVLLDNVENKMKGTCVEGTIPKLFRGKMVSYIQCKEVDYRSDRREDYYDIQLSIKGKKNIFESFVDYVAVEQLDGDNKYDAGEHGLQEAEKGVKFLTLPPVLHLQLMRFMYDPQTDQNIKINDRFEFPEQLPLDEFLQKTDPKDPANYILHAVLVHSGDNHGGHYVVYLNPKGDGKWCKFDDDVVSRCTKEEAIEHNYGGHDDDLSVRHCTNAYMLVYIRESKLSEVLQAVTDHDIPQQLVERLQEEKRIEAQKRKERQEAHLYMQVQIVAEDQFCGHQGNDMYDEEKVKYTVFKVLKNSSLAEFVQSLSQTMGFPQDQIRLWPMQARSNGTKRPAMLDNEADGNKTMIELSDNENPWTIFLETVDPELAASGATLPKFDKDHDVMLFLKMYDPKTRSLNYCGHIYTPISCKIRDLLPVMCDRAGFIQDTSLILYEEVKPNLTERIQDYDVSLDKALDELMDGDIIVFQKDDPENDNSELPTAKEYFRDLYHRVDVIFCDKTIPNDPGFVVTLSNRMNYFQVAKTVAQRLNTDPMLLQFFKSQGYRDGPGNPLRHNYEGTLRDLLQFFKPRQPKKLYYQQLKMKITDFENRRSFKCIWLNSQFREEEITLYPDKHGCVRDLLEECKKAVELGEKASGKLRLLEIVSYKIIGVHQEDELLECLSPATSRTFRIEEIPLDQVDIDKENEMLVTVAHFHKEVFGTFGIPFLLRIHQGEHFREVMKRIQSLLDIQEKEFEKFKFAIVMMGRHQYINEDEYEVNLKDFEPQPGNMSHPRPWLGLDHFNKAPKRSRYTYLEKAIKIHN
Sequence of UniProt O00487 (O00487 whole entry): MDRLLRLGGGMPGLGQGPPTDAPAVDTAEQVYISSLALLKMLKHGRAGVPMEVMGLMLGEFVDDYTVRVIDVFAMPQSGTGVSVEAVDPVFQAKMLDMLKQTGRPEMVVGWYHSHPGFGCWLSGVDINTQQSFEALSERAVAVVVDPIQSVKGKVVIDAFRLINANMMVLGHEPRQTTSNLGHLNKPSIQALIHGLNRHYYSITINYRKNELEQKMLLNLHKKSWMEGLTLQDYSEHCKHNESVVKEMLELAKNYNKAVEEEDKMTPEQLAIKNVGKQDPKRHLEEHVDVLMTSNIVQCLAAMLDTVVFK

O=C(CCl)N1CCOCC1C1CC1 (stereo not given)
inactive: USP42 -0.112 | USP46 0.00778 | USP47 -0.0311 | USP48 0.0155 | USP5 0.147 | USP54 0.967 | USP7 -0.145 | USP8 -0.168 | USP9X -0.18 | UniProt O00487 -0.226

O=C(CCl)N1CCCC2CCCCC21 (stereo not given)
inactive: USP42 0.484 | USP46 -0.132 | USP47 -0.696 | USP48 -0.516 | USP5 0.0316 | USP54 0.268 | USP7 -0.486 | USP8 -0.0438 | USP9X -0.183 | UniProt O00487 -0.107

Cc1ccc(CN(C)C(=O)CCl)o1
inactive: USP42 0.191 | USP46 -0.175 | USP47 0.0147 | USP48 -0.264 | USP5 0.245 | USP54 0.355 | USP7 -0.538 | USP8 -0.199 | USP9X -0.23 | UniProt O00487 -0.0611

NC(=O)C(Cc1ccccc1)NC(=O)CCl (stereo not given)
inactive: USP42 -0.119 | USP46 0.0497 | USP47 -0.239 | USP48 -0.238 | USP5 0.0132 | USP54 0.357 | USP7 -0.174 | USP8 -0.047 | USP9X -0.099 | UniProt O00487 -0.162
